This is a sample that favours compounds with a hit; in the whole collection about 4% have one here.
Gli-Sufu block: Gli-Sufu pathway antagonism; AID 588413; Sufu-KO-LIGHT fibroblasts, Gli luciferase reporter luminescence; inhibition, % at 5 µM; actives 0.74% (n = 340,000);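 active means inhibition above about 55%, limit read from the data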
Mdm2-MdmX inh: disrupts the human Mdm2-MdmX interaction. SaOS-2 split-luciferase Mdm2/MdmX complementation, luminescence. inhibition, % at 8 µM. actives 3% (n = 330,000). AID 485346;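 active means inhibition of at least 50% at 8 µM in the primary screen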
Target sequence (O15151 whole entry, looked up): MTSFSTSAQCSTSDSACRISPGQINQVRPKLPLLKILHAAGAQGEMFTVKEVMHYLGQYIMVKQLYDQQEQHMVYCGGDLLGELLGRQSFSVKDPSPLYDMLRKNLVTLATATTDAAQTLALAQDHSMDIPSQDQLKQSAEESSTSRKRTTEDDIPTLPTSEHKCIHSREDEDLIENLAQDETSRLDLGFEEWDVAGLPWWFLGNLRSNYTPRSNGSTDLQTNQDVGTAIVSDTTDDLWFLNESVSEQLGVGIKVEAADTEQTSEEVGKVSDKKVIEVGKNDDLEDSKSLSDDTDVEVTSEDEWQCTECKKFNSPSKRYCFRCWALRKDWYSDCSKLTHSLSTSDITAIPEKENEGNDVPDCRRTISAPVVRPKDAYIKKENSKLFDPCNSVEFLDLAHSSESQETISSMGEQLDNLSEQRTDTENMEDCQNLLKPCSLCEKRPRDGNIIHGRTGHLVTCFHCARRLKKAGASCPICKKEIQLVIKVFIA
Target sequence (Q00987 whole entry, looked up): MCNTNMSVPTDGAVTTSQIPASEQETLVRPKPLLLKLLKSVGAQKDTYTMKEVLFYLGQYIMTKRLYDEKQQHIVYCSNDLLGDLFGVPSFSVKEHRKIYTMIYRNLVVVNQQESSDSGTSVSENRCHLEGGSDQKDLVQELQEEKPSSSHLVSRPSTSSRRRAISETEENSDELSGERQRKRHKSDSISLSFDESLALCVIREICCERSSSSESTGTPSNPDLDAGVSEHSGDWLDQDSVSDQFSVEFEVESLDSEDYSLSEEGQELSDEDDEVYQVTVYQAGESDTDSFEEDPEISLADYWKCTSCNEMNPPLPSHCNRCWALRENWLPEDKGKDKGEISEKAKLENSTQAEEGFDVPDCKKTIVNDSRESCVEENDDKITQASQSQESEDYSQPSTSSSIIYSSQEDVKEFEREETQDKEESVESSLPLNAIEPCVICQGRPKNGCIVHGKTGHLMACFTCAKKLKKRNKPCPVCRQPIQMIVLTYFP
Jurkat NFkB inh: inhibitors of the PMA/ionomycin-induced NF-kB reporter in Jurkat cells; PMA/ionomycin-induced NF-kB luciferase reporter, luminescence; inhibition, % at 4 µM; actives 0.53% (n = 330,000); in the data active means inhibition above about 50%
Beta apoptosis: beta cell apoptosis inhibition. INS-1E cytokine-induced death, ATP luminescence, 48 h; percent of positive-control rescue, neutral wells zero. protection from apoptosis, % (no concentration beside the values). actives 0.8% (n = 300,000). AID 435005;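 active means Every replicate reaches about 75%, or at least half do and their mean reaches it too, limit read from the data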;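 further: higher means more ATP so stronger rescue from cytokine killing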
697 NFkB inh: lowers PMA/ionomycin-induced NF-kB signal in 697 B cells. 697 B-cell NF-kB luciferase reporter, 16 h. inhibition, % at 4 µM. actives 0.33% (n = 330,000). AID 435022; in the data active means inhibition above about 35%
Mdm2 MdmX conf: confirmation of human Mdm2/MdmX interaction inhibitors | actives 55% (n = 10,000) | inhibition, % at 8 µM | AID 489028 | shares compounds with Mdm2-MdmX inh | Mdm2-MdmX binding, luminescent assay; in the data active means inhibition above about 40%
FLuc counter: counter-screen for Mdm2/MdmX inhibitors: full-length luciferase; actives 77% (n = 6,200); AID 504607; SaOS-2 full-length luciferase counterscreen, luminescence; inhibition, % at 8 µM; shares compounds with Mdm2-MdmX inh;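 active means mean inhibition at 8 µM reaching about 37%, which flags the compound as non-specific, limit read from the data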;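 further: p53-null SaOS-2 cells with luciferase driven by a doxycycline-inducible promoter; compound on cells about two nights before reading with doxycycline added after day one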
Each line names hits and unclear results; the compound was inactive in the other large screens (follow-up assays come after a bar, where shown).

CC(C)(C)NC(=O)CN(C(=O)C(=O)Nc1ccc2c(c1)OCCO2)N1CCOCC1	none
O=C1N/C(=C/c2cccs2)C(=O)N1Cc1ccc(Br)cc1	Mdm2-MdmX inh 53.6 | Mdm2 MdmX conf inactive
O=C(Cc1csc(Nc2nc(=S)[nH]c3ccccc23)n1)NCc1cccc(Cl)c1	Mdm2-MdmX inh 85 | Mdm2 MdmX conf inactive
Cc1cc(N)ccc1NC(=O)CN1CCOCC1	none
COc1ccc(NC(=O)c2cc([N+](=O)[O-])ccc2O)cc1	Mdm2-MdmX inh 81 | Mdm2 MdmX conf 76 | FLuc counter 53
NC1=C(c2ccccc2)C(=O)NC1=O	none (no result: Beta apoptosis)
CC(C)(O)C#Cc1ccc([C@@H]2C[C@H]3CN(c4ccccc4)C(=O)[C@]34CCCN24)s1	Mdm2-MdmX inh 64 | Mdm2 MdmX conf 41 | FLuc counter 60
O=C(CCCOc1ccc(Cl)cc1Cl)Nc1ccccc1C(=O)O	none
COc1cc2nc(Nc3ccc(F)cc3)nc(N)c2cc1OC	none
C[n+]1ccccc1Nc1cc([N+](=O)[O-])ccc1N	none
C=CCOc1cccc(C(=O)N(C)C2CCCN(Cc3ccccc3F)C2)c1 (centres undefined)	none (no result: Mdm2-MdmX inh, Jurkat NFkB inh, 697 NFkB inh)
O=C(COC(=O)CC1CC2CCC1C2)Nc1ccc(Cl)c(S(=O)(=O)N2CCOCC2)c1 (centres undefined)	none
CCOc1ccc(CNS(=O)(=O)c2cccs2)cc1OCC	none
Cc1ccc(O)c(C(=O)c2cnc3c(c2)CN(C)C(=O)N3)c1	Mdm2-MdmX inh 63 | Mdm2 MdmX conf 49 | FLuc counter 56
CCC1S/C(=N/S(=O)(=O)c2ccc(N)cc2)NC1=O (centres undefined)	none (no result: Mdm2-MdmX inh, Jurkat NFkB inh, Beta apoptosis, 697 NFkB inh)
Clc1cc(Br)ccc1OCCCNCc1ccccc1	Mdm2-MdmX inh 55 | Mdm2 MdmX conf inactive
CC(=O)c1cccc(NS(=O)(=O)c2cc(-c3cnc(C4CC4)o3)ccc2C)c1	Mdm2-MdmX inh 56.7 | Mdm2 MdmX conf 60.5 | FLuc counter 61.4
O=C(COC(=O)CCSc1ccccc1)Nc1ccccc1	none
NC(=O)CSc1nnc2ccc(-c3ccc(F)cc3)nn12	none
S=C(Nc1cccnc1)NC1CCCCCCC1	none
O=C(NCCCN1CCOCC1)c1cc(-c2ccccc2)nc2ccccc12	none
O=C(Cc1csc(Nc2nc(=S)[nH]c3ccccc23)n1)NCc1ccccc1Cl	Mdm2-MdmX inh 92 | Mdm2 MdmX conf inactive
Oc1ccc(-c2[nH]ncc2-c2ccc(Br)cc2)c(O)c1	Mdm2-MdmX inh 55.7 | Mdm2 MdmX conf inactive
O=C(Nc1ccc(OCC(F)(F)C(F)F)c(C(F)(F)F)c1)c1ccccc1O	Mdm2-MdmX inh 94.0, Beta apoptosis 122.0 | Mdm2 MdmX conf 92.2 | FLuc counter inactive
COc1cc(/C=C2/SC(=Nc3ccc(O)cc3)NC2=O)cc(OC)c1O	Mdm2-MdmX inh 61.5 (no result: Beta apoptosis) | Mdm2 MdmX conf 60.7 | FLuc counter 62.0
CCN(C(=O)COC(=O)c1ccc(C)c(S(=O)(=O)N2CCCCC2)c1)C1CCS(=O)(=O)C1 (centres undefined)	none
O=C(Nc1ccc(S(=O)(=O)N2CCOCC2)cc1)c1ccc([N+](=O)[O-])o1	none
C[C@@H](N)C(=O)NC[C@H]1O[C@@H](n2cnc3c(N)ncnc32)[C@H](O)[C@@H]1O	none (no result: Jurkat NFkB inh, Beta apoptosis)
CNC(=O)COc1coc(CN2CCN(c3ccccc3OC)CC2)cc1=O	none (no result: Beta apoptosis)
Cc1cccc(C)c1NC(=O)CN(C)C(=O)Cc1cccc(C(F)(F)F)c1	none
CCN(CC)Cc1c(O)ccc2c1O/C(=C\C=C\c1ccccc1)C2=O	Mdm2-MdmX inh 98, Beta apoptosis 105 | Mdm2 MdmX conf 71 | FLuc counter inactive
CN(C)C(=S)Nc1ccc(S(=O)(=O)N2CCCCC2)cc1	none
O=C(c1cc(-c2ccncc2)nc2ccc(Br)cc12)N1CCN(c2ccccn2)CC1	none
Cc1ccc(NC(=O)CN(C)C(=O)CCC(=O)N2CCOCC2)cc1	none
COC(=O)c1cc(C(=O)OCC(=O)NCc2cccs2)cc([N+](=O)[O-])c1	none
Cc1cc(C)n(CCC(=O)N/N=C/c2c(O)ccc3ccccc23)n1	Mdm2-MdmX inh 73, Beta apoptosis 93 | Mdm2 MdmX conf 78 | FLuc counter 52
O=C(OCCNc1ncc(C(F)(F)F)cc1Cl)c1ccc(S(=O)(=O)N2CCOCC2)cc1	none
CCCN(CCC)S(=O)(=O)c1ccc(C(=O)Nc2nnc(-c3cc(OC)cc(OC)c3)o2)cc1	Mdm2-MdmX inh 51 (no result: Beta apoptosis) | Mdm2 MdmX conf inactive
CCc1nnc(NC(=O)c2nc(S(=O)(=O)Cc3ccccc3)ncc2Cl)s1	Mdm2-MdmX inh 100 | Mdm2 MdmX conf 49 | FLuc counter inactive
CCC(O)CNC(=O)NC(=C(Cl)Cl)c1ccc(C)c(F)c1 (centres undefined)	Mdm2-MdmX inh 77 | Mdm2 MdmX conf inactive | FLuc counter 38
O=C(Nc1ccccc1)/C(=C/c1ccc([N+](=O)[O-])cc1)NC(=O)c1ccco1	Mdm2-MdmX inh 67 (no result: Beta apoptosis) | Mdm2 MdmX conf inactive
CCOC(=O)/C=c1\s/c(=C\c2ccccc2C)c(=O)n1CC(=O)NCc1ccc2c(c1)OCO2	Mdm2-MdmX inh 92 | Mdm2 MdmX conf 67 | FLuc counter 44
C[C@H](NS(=O)(=O)OCC(Cl)(Cl)Cl)C1CC1c1ccccc1 (some centres undefined)	none
CCn1c(Oc2ccccc2F)nc2c1c(=O)n(C)c(=O)n2C	Mdm2-MdmX inh 68 | Mdm2 MdmX conf 66 | FLuc counter inactive
CC(C)=CCCC(C)CN1CCC(n2nccc2NC(=O)c2cccnc2)CC1 (centres undefined)	none
O=C1CC(c2ccco2)CC2=C1C1c3ccccc3C(=O)N1c1ccccc1N2 (centres undefined)	Mdm2-MdmX inh 68 | Mdm2 MdmX conf inactive
COP1(=O)C=C[C@H](N(Cc2ccccc2)S(=O)(=O)c2ccccc2[N+](=O)[O-])[C@@H](C)O1 (some centres undefined)	none
CC(=O)N1CCN(C(=O)c2cc(S(=O)(=O)N(C)c3ccc(F)cc3)ccc2Cl)CC1	none (no result: Beta apoptosis)
CCc1nnnn1-c1ccc([N+](=O)[O-])cc1C	none
CCOC(=O)c1c(C)n(C)c2ccc(O)c(CN3CCN(C)CC3)c12	none (no result: Beta apoptosis)

Source: PubChem BioAssay (several laboratories)
